# NTMT1 inh = Primary qHTS for Inhibitors of N-terminal methyltransferase 1 (NTMT1): MTaseGlo Assay; N-terminal Xaa-Pro-Lys N-methyltransferase 1 (Homo sapiens), Q9BV86; NTMT1 MTase-Glo SAH luminescence, purified enzyme; Potency, µM (highest dose often 114 µM), for the others: top-dose activity change, negative = inhibition, hits mostly inhibitors; 59,000 compounds, 2.5% hits; AID 1645870, 2021;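 also: potency is read from the fitted curve at half-maximal effect; plate controls were DMSO vehicle for no effect and no enzyme for full effect; nearly all actives have a fitted effect of over 65% in size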
# S16 viability = Cell viability qHTS assay in S16 Pmp22-F2sN cells | S16 Pmp22-F2sN Schwann cells viability, CellTiter-Glo, 24 h | Potency, µM (series often up to 57.5 µM), inactives show top-dose activity change, negative = cytotoxicity, usual class: cytotoxic | 43,000 compounds, 0.48% hits; also: potency is read from the fitted curve at half-maximal effect; % is scaled to controls: 0 for no effect and ±100 for the full control effect; nearly all actives have a fitted effect of over 65% in size
#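 Used to flag compounds lowering reporter output through toxicity, this quantitative HTS measures ATP-based CellTiter-Glo luminescence in S16 Pmp22-F2sN Schwann cells after 24 h compound exposure at 37C.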
# OvCa metastasis = Primary qHTS assay for Inhibitors of ovarian cancer metastasis using an organotypic tumor microenvironment (TME) model. SKOV3ip1-GFP adhesion/invasion on 3D omental model, fluorescence. AID 1963576, 2024. Potency, µM (titrated, usually from 45.8 µM), for the others: at the highest dose activity change, negative = inhibition, actives largely listed as inhibitors. 46,000 compounds, 0.1% hits;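 also: potency is read from the fitted curve at half-maximal effect; plate controls were DMSO wells for no effect and tomatine positive control wells for full effect; nearly all actives have a fitted effect of over 65% in size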
#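 Primary human omental fibroblast/mesothelial 3D culture pre-formed 48 h. SKOV3ip1-GFP cells added with compounds (0.36-46 umol/L), incubated 2 h RT/16 h 37 C, fixed; GFP cells quantified at 488/509 nm.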
# PMP22 txn prim = Cell-based coincidence reporter assay to measure PMP22 gene transcription in S16 Pmp22-F2sN cells - Primary screen | 43,000 compounds, 2% hits | S16 Pmp22-F2sN Schwann cells (luciferase reporters placed in the Pmp22 gene), FLuc/NLuc coincidence luminescence, 24 h | Potency, µM (top dose mostly 57.5 µM), inactives show at the top dose activity change, negative = inhibition, usual class: inhibitors; active = clear falling dose curves in both reporters; inconclusive = both reporters move, but less clearly or upward; inactive = either reporter flat; the % is the NLuc reporter signal; also: potency is read from the fitted curve at half-maximal effect; % is scaled to controls: 0 for no effect and ±100 for the full control effect
#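 Transcriptional readout in edited S16(c9) cells: two luciferases reported from the Pmp22 locus, measured in turn after 24 h compound incubation.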
# pS6 MEF inh = Acumen qHTS Assay for Inhibitors of the mTORC1 Signaling Pathway in MEF (Tsc2-/-, p53-/-) Cells: Sytravon; Tsc2-/- p53-/- MEF, phospho-rpS6 immunofluorescence/PI, 24 h; Potency, µM (doses to about 38.3 µM), for the others: at the top dose activity change, negative = inhibition, hits mostly inhibitors; 44,000 compounds, 0.78% hits;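 also: potency is read from the fitted curve at half-maximal effect; plate controls were DMSO for no effect and rapamycin for full effect; nearly all actives have a fitted effect of over 50% in size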
#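 Tsc2-/-, p53-/- MEFs (empty-vector stable line) in DMEM + 10% FBS were treated with compounds 24 h at 37 degree Celsius, fixed, and immunostained for phospho-rpS6 (Alexa-488) with propidium iodide counterstain. Laser-scanning cytometry gave % positive cells, normalized against 7.5 nM rapamycin and DMSO.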
# GALC G270D act = A Novel Cell-Based Assay to Identify Small Molecules for B -Galactocerebrosidase | Potency, µM (highest dose often 57.5 µM), hits mostly activators | P54803 | 145M-Twi-hGALC-G270D cells (Twitcher mouse brain line with human GALC G270D), HMU-beta-Gal fluorescence, 48 h | 45,000 compounds, 0.1% hits; also: potency is read from the fitted curve at half-maximal effect; 0% is about no effect; nearly all actives have a fitted effect of over 65% in size
#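 Fluorogenic HMU-b-Gal hydrolysis (0.1 mM final, pH 5.2 citrate-phosphate with 1 mg/mL sodium taurocholate; carbonate stop buffer) measures mutant GALC activity after compound treatment of live 145M-Twi Twitcher brain cells stably carrying human GALC-G270D, with wild-type GALC line alongside; activation sought.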
# CLK4 inh-1 = Confirmation Assay for Inhibitors of CDC-like Kinase 4 (Kinase-Glo Assay): SAR round 2. shares compounds with NTMT1 inh. recombinant Clk4, Kinase-Glo ATP luminescence, 4.5 h. Potency, µM (doses to about 76.9 µM), inactives show at the top dose activity, negative = inhibition, actives largely listed as inhibitors. 90 compounds, 90% hits
# CLK4 inh-2 = Kinase Inhibition Study on Inhibitors of CDC-like Kinase 4 (Reaction Biology data): SAR round 2 | shares compounds with NTMT1 inh | Reaction Biology kinase assay, 10 uM ATP | Potency, µM, actives largely listed as inhibitors | 65 compounds, 100% hits; calls by dose curve
# DYRK1A RBC = Kinase Inhibition Study on Inhibitors of Dyrk1a (Reaction Biology data); shares compounds with NTMT1 inh; Reaction Biology kinase assay, 10 uM ATP; Potency, µM, most hits filed as inhibitors; 65 compounds, 90% hits;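 active = compounds that showed inhibition of Dyrk1a and received a fitted potency; inactive = compounds that showed no inhibition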
# CLK2 inh = Kinase Inhibition Study on Inhibitors of CDC-like Kinase 2 (Reaction Biology data); 65 compounds, 90% hits; shares compounds with NTMT1 inh; Reaction Biology kinase assay, 10 uM ATP; Potency, µM, most hits filed as inhibitors;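 active = compound that inhibits Clk2 kinase in the dose series, with an IC50 potency reported; inactive = no inhibition seen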
# CLK3 inh = Kinase Inhibition Study on Inhibitors of CDC-like Kinase 3 (Reaction Biology data) | AID 504428, 2011 | shares compounds with NTMT1 inh | Potency, µM, hits mostly inhibitors | recombinant CLK3 kinase assay, 10 uM ATP | 65 compounds, 40% hits;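 active = compounds that inhibited Clk3 enough in the ten-dose series to give a half-maximal potency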
# DYRK1B inh = Kinase Inhibition Study on Inhibitors of Dyrk1b (Reaction Biology data) | shares compounds with NTMT1 inh | Recombinant Dyrk1b kinase assay, 10 uM ATP | Potency, µM, hits mostly inhibitors | 65 compounds, 80% hits | AID 504429, 2011;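 active = compounds whose dose response shows an inhibitor phenotype against the kinase Dyrk1b; inactive = compounds showing no inhibitor phenotype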
# CLK1 inh = Kinase Inhibition Study on Inhibitors of CDC-like Kinase 1 (Reaction Biology data) | Potency, µM, usual class: inhibitors | 65 compounds, 90% hits | shares compounds with NTMT1 inh | recombinant Clk1 kinase assay, 10 uM ATP;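 active = compounds that block the splicing kinase Clk1 enough to give a fitted half-inhibition concentration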
# Target sequence (P49759 whole entry, looked up): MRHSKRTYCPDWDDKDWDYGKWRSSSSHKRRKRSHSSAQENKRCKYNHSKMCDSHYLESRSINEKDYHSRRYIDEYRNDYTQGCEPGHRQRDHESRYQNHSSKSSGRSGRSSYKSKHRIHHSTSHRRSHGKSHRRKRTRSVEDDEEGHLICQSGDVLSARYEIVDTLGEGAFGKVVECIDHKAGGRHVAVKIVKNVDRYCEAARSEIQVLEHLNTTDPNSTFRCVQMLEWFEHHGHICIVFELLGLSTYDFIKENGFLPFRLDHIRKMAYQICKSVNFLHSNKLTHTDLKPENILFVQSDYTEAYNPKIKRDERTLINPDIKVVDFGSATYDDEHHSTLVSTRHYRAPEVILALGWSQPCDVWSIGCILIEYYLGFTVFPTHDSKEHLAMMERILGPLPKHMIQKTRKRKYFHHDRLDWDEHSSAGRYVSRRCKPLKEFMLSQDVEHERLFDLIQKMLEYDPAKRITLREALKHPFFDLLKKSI
# NNMT counter = Counterscreen qHTS for Inhibitors of N-terminal methyltransferase 1 (NTMT1): NNMT MTaseGlo assay. shares compounds with NTMT1 inh. NNMT MTase-Glo luminescence, SAH detection. Potency, µM (titrated, usually from 57.1 µM), for inactives: at the top dose activity, negative = inhibition, most hits filed as inhibitors. 120 compounds, 10% hits. AID 1645878, 2021
# Target sequence (P40261 whole entry, looked up): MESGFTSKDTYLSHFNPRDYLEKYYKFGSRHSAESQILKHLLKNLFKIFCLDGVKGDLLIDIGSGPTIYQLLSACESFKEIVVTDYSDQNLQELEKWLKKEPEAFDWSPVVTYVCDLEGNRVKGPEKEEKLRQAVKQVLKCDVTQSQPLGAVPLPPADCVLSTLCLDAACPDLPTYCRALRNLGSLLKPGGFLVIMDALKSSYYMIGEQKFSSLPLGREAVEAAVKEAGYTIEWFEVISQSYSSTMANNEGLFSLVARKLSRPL
# An asterisk follows results filed as active; i = inactive; ? = inconclusive; nt = no result given; ! = not active in a repeat; [ ] = dose if it differs, or a comment. Hits are enriched below; roughly 3.6% of the tested compounds scored in any of these assays. Unless noted, calls follow the shape of the dose curve; as a rule, active = well fitted curve in the direction sought with a large enough effect; inconclusive = small, poorly fitted or top-dose-only effect, or another doubt; inactive = no such curve, though single readings can be large; an effect the other way counts as inactive or inconclusive.
SMILES,NTMT1 inh,S16 viability,OvCa metastasis,PMP22 txn prim,pS6 MEF inh,GALC G270D act,CLK4 inh-1,NNMT counter,others
COc1cc2c(NC3CCN(C(C)C)CC3)nc(N3CCC(F)(F)CC3)nc2cc1OCCCN1CCCC1,-24%[57.5 µM],nt,nt,nt,nt,nt,nt,nt,
CCN1CCN(C(=O)CCN(CC(C)C)c2nc(-c3cccs3)nc3ccccc23)CC1,-19%,nt,nt,nt,nt,nt,nt,nt,
Cc1ccc(CN(C)c2ncnc3ccc(-c4ccc(CO)o4)cc23)o1,?,nt,nt,nt,nt,nt,0.065µM*,nt,
O=C(O)c1ccc(-c2ccc3ncnc(N4CCOCC4)c3c2)o1,-1%,nt,nt,nt,nt,nt,0.65µM*,nt,CLK4 inh-2=3*;DYRK1A RBC=45µM*;CLK2 inh=33µM*;CLK3 inh=i;DYRK1B inh=34µM*;CLK1 inh=46µM*
COc1ccc(-c2ccc3ncc4c(c3c2)n(-c2ccc(N3CCNCC3)c(C(F)(F)F)c2)c(=O)n4C)cn1,16µM*!,nt,9.3µM*,nt,nt,nt,nt,-18%,
O=C1CSC(=O)N1C(CCc1ccncc1)COc1ccc(-c2cccc([N+](=O)[O-])c2)cc1 (stereo not given),12%,nt,-1%,nt,nt,nt,nt,nt,
Cc1cc(O)c(-c2ccc([C@@H](C)CN(C)C)cc2)c2c1[nH]c(=O)c1sccc12,25µM*,nt,nt,nt,nt,nt,nt,?,
CC(C)(C)c1ccc(-c2nc3ccccc3[nH]2)cc1,10µM*,nt,nt,nt,nt,nt,nt,?,
COc1cc2c(cc1OC(C)C)[C@H](c1ccc(Cl)cc1)N(c1ccc(N(C)CC3CCC(N4CCN(C)C(=O)C4)CC3)cc1)C(=O)C2 (stereo not given in full),-8%,nt,nt,nt,nt,nt,nt,nt,
CN(C)CCCn1cc(C2=C(c3c[nH]c4ccccc34)C(=O)NC2=O)c2ccccc21,25µM*,nt,nt,nt,nt,nt,nt,?,
CCOc1ccc(CCNC(=O)c2cc3sccc3n2CCc2ccccc2)cc1OCC,1%,nt,nt,nt,nt,nt,nt,nt,
Cn1cc(-c2nc3cnc(N4CCNCC4)nc3n(Cc3ccc(F)cc3)c2=O)c2ccccc21,nt,nt,nt,nt,nt,nt,?,nt,
Cc1ccc(NC(=O)CCCn2c3ccccc3c(=O)c3cc(C)ccc32)c(Br)c1,-2%,-3%,i,?,9%,i,nt,nt,
Fc1cc(-c2cccc3ncc(-c4cnn(C5CCNCC5)c4)nc23)cc(F)c1CN1CCOCC1,18µM*!,nt,-4%,nt,nt,nt,nt,-19%,
Cc1ccc(CNc2ncnc3ccc(-c4ccc([C@@H](C)O)o4)cc23)o1,?,nt,nt,nt,nt,nt,0.18µM*,nt,
O=C1[C@H](Cc2ccc(O)cc2)N2C(=O)CCN(C(=O)NCc3ccccc3)[C@H]2CN1Cc1cccc2ccccc12,?,nt,-29%,nt,nt,nt,nt,nt,
O=C(O)CSc1cc(NS(=O)(=O)c2ccc(Br)cc2)c2ccccc2c1O,28µM*,nt,nt,nt,nt,nt,nt,?,
NC1=NC2(c3cc(NC(=O)c4ccc(F)cn4)ccc3F)COCC2CS1 (stereo not given),2%[57.5 µM],nt,nt,nt,nt,nt,nt,nt,
CCC[C@@H](C=O)NC(=O)[C@H](CC(C)C)NC(=O)[C@H](CC(C)C)NC(=O)OCc1ccccc1,5%,nt,?,nt,nt,nt,nt,nt,
CC(O)c1ccc(-c2ccc3ncnc(N4CCOCC4)c3c2)o1 (stereo not given),?,nt,nt,nt,nt,nt,0.41µM*,nt,CLK4 inh-2=1.9*;DYRK1A RBC=29µM*;CLK2 inh=19µM*;CLK3 inh=i;DYRK1B inh=45µM*;CLK1 inh=9µM*
CC1=C(C)C(=O)OC(C(C)C2CCC3C4C5OC5C5(O)CC(OC6OC(CO)C(OC7OC(C)C(O)C(O)C7O)C(O)C6O)CC(O)C5(C)C4CCC23C)C1 (stereo not given),-12%[12.6 µM],nt,nt,nt,nt,nt,nt,nt,
CC(=O)c1ccc(NC(=O)CC2Nc3cc(C)c(C)cc3NC2=O)cc1 (stereo not given),9%,0%,-5%,-20%,-20%,i,nt,nt,
C=CC(=O)Nc1cccc(CN2C(=O)N(c3c(Cl)c(OC)cc(OC)c3Cl)Cc3cnc(NCCCCN(CC)CC)nc32)c1,1%[57.5 µM],nt,nt,nt,nt,nt,nt,nt,
CCNC(=O)c1ccc(-c2ccc3ncnc(NCc4nccs4)c3c2)o1,?,nt,nt,nt,nt,nt,0.52µM*,nt,CLK4 inh-2=0.88*;DYRK1A RBC=5.1µM*;CLK2 inh=19µM*;CLK3 inh=i;DYRK1B inh=5µM*;CLK1 inh=7µM*
